Screening results (PubChem BioAssay)
NPR1 antag: blocks ANP-stimulated signaling of human Npr1 receptor | HEK293 hNpr1 GloSensor cGMP, ANP-stimulated luminescence | P16066 | 76,000 compounds, 1.6% hits | AID 1347048 | Potency, µM (top dose mostly 46.3 µM), actives largely listed as inhibitors; calls by dose curve; note: nearly all actives have a fitted effect of over 60% in size
Target sequence (P16066 whole entry, looked up): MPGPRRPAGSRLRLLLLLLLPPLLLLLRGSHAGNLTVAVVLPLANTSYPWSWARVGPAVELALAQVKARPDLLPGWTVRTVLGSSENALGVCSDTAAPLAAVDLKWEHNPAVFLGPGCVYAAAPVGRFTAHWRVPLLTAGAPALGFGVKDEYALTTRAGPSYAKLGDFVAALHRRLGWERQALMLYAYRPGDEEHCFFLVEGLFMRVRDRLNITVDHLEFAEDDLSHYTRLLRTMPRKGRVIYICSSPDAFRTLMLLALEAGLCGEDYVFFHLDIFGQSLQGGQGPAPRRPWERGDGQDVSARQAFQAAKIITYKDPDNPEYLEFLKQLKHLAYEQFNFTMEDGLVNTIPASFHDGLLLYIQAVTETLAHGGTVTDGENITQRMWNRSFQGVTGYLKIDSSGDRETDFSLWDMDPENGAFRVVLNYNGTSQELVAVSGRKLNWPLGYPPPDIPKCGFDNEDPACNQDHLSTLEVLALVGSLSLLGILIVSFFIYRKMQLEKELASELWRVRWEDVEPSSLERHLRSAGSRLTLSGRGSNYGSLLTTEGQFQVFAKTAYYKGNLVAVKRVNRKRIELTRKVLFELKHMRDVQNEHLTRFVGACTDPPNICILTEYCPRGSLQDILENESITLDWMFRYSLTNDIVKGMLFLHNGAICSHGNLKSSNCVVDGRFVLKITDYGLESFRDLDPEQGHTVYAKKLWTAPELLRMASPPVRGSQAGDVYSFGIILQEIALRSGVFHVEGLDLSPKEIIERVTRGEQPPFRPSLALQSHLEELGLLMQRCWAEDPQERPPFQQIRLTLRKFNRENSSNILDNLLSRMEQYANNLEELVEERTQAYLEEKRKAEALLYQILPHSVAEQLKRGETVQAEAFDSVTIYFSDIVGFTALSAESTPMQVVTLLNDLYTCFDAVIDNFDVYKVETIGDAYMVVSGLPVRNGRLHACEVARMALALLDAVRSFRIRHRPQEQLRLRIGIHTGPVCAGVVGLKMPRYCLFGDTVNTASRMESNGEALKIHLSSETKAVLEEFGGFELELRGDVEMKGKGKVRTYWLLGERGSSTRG
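HEK293 cells stably expressing human Npr1 and cGMP GloSensor pGS-40F, loaded 2 h with 2% GloSensor reagent, given compound 30 min at room temperature. Luminescence read before and 20 min after 0.1 nM hNppA.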
Luciferase inh: inhibitors of firefly (Photinus pyralis) luciferase; P08659; purified P. pyralis luciferase, luminescence, biochemical; Potency, µM (titrated, usually from 115 µM), hits mostly inhibitors; 76,000 compounds, 2.5% hits; note: nearly all actives have a fitted effect of over 65% in size
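Inhibitors were tested against purified firefly luciferase in a biochemical, low-substrate format (both substrates at 10uM) and luminescence measured with a CCD imager.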
HEK293 tox: HEK 293 cell cytotoxicity. HEK 293 viability, ATP luminescence (CellTiter-Glo), 48-72 h. Potency, µM (doses to about 115 µM), most hits filed as inhibitors. 94,000 compounds, 6.6% hits. AID 1345083; note: nearly all actives have a fitted effect of over 60% in size
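HEK 293 cells seeded at 250 cells/well were exposed to compound for 48 or 72 hr at 37 degree Celsius. Viability taken as ATP content by CellTiter-Glo luminescence.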
3T3 cytotox: NIH 3T3 cell cytotoxicity | 94,000 compounds, 4.3% hits | NIH 3T3 viability, CellTiter-Glo ATP luminescence, 48-72 h | Potency, µM (doses to about 96.7 µM), actives largely listed as inhibitors | AID 1345082; note: nearly all actives have a fitted effect of over 55% in size
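Cells were seeded at 400 per well, treated with pin-transferred compound, and kept 48 or 72 hr at 37 °C before CellTiter-Glo addition and luminescence imaging of cellular ATP.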
Each line names hits and unclear results; the compound was inactive in the other large screens; ! = a repeat was not active. Hits are enriched below; roughly 11% of the tested compounds scored in any of these assays. Unless noted, calls come from the whole dose curve; as a rule, active = well fitted curve in the direction sought with a large enough effect; inconclusive = small, poorly fitted or top-dose-only effect, or another doubt; inactive = no such curve, though single readings can be large; an effect the other way counts as inactive or inconclusive.

Cc1nn2c(c1-c1cccnc1N1CCOCC1)N(Cc1ccccc1F)CCC2	HEK293 tox inconclusive, 3T3 cytotox inconclusive
O=C1COc2ccc(OCc3cncs3)nc2CN1Cc1ccc(F)cc1	HEK293 tox 112µM, 3T3 cytotox inconclusive
Cc1noc(C)c1C(=O)N1Cc2ccccc2CC2(CCN(CC3CCNCC3)CC2)C1	none (no result: NPR1 antag, Luciferase inh)
Cn1ccc(NC(=O)C2(C)CCc3cnc(Nc4ccccc4)nc32)n1 (stereo not given)	HEK293 tox 100µM, 3T3 cytotox inconclusive
CCn1cc(-c2ccc(C)cc2)cc1C(=O)N1CCCN(C)CC1	HEK293 tox 79µM, 3T3 cytotox inconclusive
CCCNc1ncc(CN2CCC(Cc3nn(C)c(=O)n3CC)CC2)cn1	none
CCCN(CC1CC1)C(=O)C1CCN(C(=O)N2CC3CC(C2)[C@H]2CCCC(=O)N2C3)CC1 (stereo not given in full)	none
COCC(=O)N[C@@H]1C=C[C@@H](c2c(C)nn(-c3ccc(C(C)(C)C)cc3)c2C)C1	Luciferase inh inconclusive, HEK293 tox 39.8µM, 3T3 cytotox 22.4µM
CCn1cc(CN(C)C(=O)c2ccc3c(c2)C(O)CCCCCN3C)c(C)n1 (stereo not given)	NPR1 antag inconclusive, HEK293 tox inconclusive, 3T3 cytotox inconclusive
COc1ccc(-c2cc(C[C@H]3CNCC[C@H]3CC(=O)N3CCN(c4ccccc4)CC3)no2)cc1	HEK293 tox 39.8µM, 3T3 cytotox 25.1µM
O=C(C[C@@H]1CCNC[C@@H]1Cc1cc(-c2ccccc2)on1)N1CCc2ccccc2C1	HEK293 tox 39.8µM, 3T3 cytotox 31.6µM
Cc1ccccc1CN1CCC(CN(Cc2cccnc2)C(=O)C2CC=CCC2)CC1 (stereo not given)	none
Cc1cc(Cl)ccc1NC(=O)c1cnc(-c2ccccc2)nc1-c1ccncc1	NPR1 antag inconclusive, HEK293 tox 44.7µM, 3T3 cytotox 20µM
Cn1cccc1C(=O)N1CCCN(C(=O)C2CC2)C(c2ccccc2)CC(=O)NCC1 (stereo not given)	none
CN(C)C(=O)C1CCc2nnc(C(C)(C)C)n21 (stereo not given)	none (no result: NPR1 antag, Luciferase inh)
CC(C)NC(=O)N1CCC(Oc2ccccc2-c2nc(-c3ccccc3)no2)C1 (stereo not given)	Luciferase inh inconclusive, HEK293 tox inconclusive, 3T3 cytotox inconclusive
Cc1cc(Cl)ccc1-n1nc(C)c([C@@H]2C=C[C@@H](NC(=O)CCC(=O)O)C2)c1C	Luciferase inh 39.8µM
CC1(COCC2CC2)COc2ccc(C(=O)Nc3cccc([S+](C)(=O)[O-])c3)cc2N1 (stereo not given)	HEK293 tox 100µM, 3T3 cytotox inconclusive
COCCNC(=O)c1nc2sccn2c1-c1ccncc1	none (no result: NPR1 antag, Luciferase inh)
CCc1ccc(N2CC(c3noc(-c4ccc(OC)cc4)n3)CC2=O)cc1 (stereo not given)	HEK293 tox inconclusive, 3T3 cytotox inconclusive
O=C(Nc1ccncn1)[C@@H]1C[C@@H](c2ccc(F)cc2)N(Cc2ccccc2)C1	HEK293 tox 100µM, 3T3 cytotox 79µM
Cc1cccc(CN2CCOc3c(O)cc(-c4ccccc4C)cc3C2)n1	HEK293 tox inconclusive, 3T3 cytotox inconclusive
Cc1cc(Cn2cc3c4c(cccc42)[C@H](CC(C)C)N[C@H](C(=O)NCc2ccccn2)C3)no1	HEK293 tox 32µM, 3T3 cytotox inconclusive
Cc1nn2c(c1-c1ccccc1N1CCCC1)N(C(=O)c1cccc(N(C)C)c1)CCC2	HEK293 tox 89µM, 3T3 cytotox inconclusive
CN(Cc1cccc(F)c1)C1CN(C(=O)OC(C)(C)C)C1	none (no result: NPR1 antag, Luciferase inh)
COCc1nc(CCNC(=O)CCc2nc(-c3cccc(C)c3)no2)no1	none (no result: NPR1 antag, Luciferase inh)
Cn1ccc(NC(=O)C2(C)CCCc3cnc(Nc4ccccc4)nc32)n1 (stereo not given)	HEK293 tox inconclusive, 3T3 cytotox inconclusive
O=C(NCCCN1CCCC1=O)c1ccc(-c2ccc(N3CCSCC3)nc2)cc1	NPR1 antag inconclusive, Luciferase inh 40µM, HEK293 tox inconclusive, 3T3 cytotox inconclusive
COc1cccc(-c2ncc3c(n2)OCCN(CC2CC2)C3=O)c1OC	3T3 cytotox 89.1µM
COc1ccc(CC(=O)Nc2ccc([C@@H](O)[C@H]3COCC(=O)N3CC3CCCCC3)cc2)cc1	HEK293 tox inconclusive, 3T3 cytotox inconclusive
Cc1nn(-c2ccc(C(F)(F)F)cc2)c(C)c1[C@@H]1C=C[C@@H](NC(=O)CCC(=O)O)C1	Luciferase inh inconclusive, HEK293 tox inconclusive, 3T3 cytotox inconclusive
CC(=O)NC(CO)C(=O)N1CCc2onc(-c3cccc4ccccc34)c2C1 (stereo not given)	none
CC(C(=O)NC1CC1)N1C(=O)COc2ccc(C(=O)COc3cccc(Cl)c3)cc21 (stereo not given)	HEK293 tox inconclusive, 3T3 cytotox inconclusive
Cc1ccc(-c2ccccc2CN2CCC(C(=O)NCCc3ccccc3)CC2)cc1Cl	HEK293 tox 40µM!, 3T3 cytotox 25µM (no result: NPR1 antag, Luciferase inh)
COCCNC(=O)[C@@H]1C[C@H](Oc2ccccc2)CN1C(=O)CCc1c(C)nn(C)c1C	none
COCCNc1ccc2nnc(-c3ccccn3)n2n1	3T3 cytotox inconclusive
COc1ccc(C(=O)N2CCC[C@H]2c2nc(-c3ccc(F)cc3)no2)c(OC)c1	Luciferase inh inconclusive, HEK293 tox inconclusive, 3T3 cytotox inconclusive
COc1cccc(CN2CCOC3(CCN(Cc4cccc(Cl)c4)CC3)C2=O)c1	HEK293 tox 79µM, 3T3 cytotox inconclusive
Cc1ncc2n1C(=O)N(C1CCN(Cc3ccnn3C)CC1)C2	none
COc1ccc(-c2noc(-c3cccn3CC(=O)N3CCOc4ccc(C)cc43)n2)cc1F	HEK293 tox inconclusive
COC(=O)N1CCC(C(=O)N2CCC(c3nc4ncccc4[nH]3)CC2)C1 (stereo not given)	HEK293 tox 35µM, 3T3 cytotox inconclusive (no result: NPR1 antag, Luciferase inh)
CCn1nc(-c2cccc(-c3ccnn3C)c2)nc1N(C)C	HEK293 tox 79µM
CNC(=O)NC[C@H]1CCN(Cc2ccc(C#N)cc2)C[C@H]1N(C)C	none
CC1=C[C@@H](CN(C)CCN(C)C)[C@H](C(C)C)C[C@H]1Cc1nnc(-c2ccccc2)o1	HEK293 tox 44.7µM, 3T3 cytotox 28.2µM
COc1cccc(NC(=O)[C@@H]2C[C@@H](c3ccc(F)cc3)N(Cc3ccccc3)C2)c1	NPR1 antag inconclusive, HEK293 tox inconclusive, 3T3 cytotox 32µM
Clc1ccc(-c2nnc([C@H]3CCN(Cc4c[nH]c5ccccc45)C3)o2)cc1	HEK293 tox inconclusive, 3T3 cytotox 112µM
OC(c1cccc(C(F)(F)F)c1)c1nc(Nc2ccc(F)cc2)n[nH]1 (stereo not given)	HEK293 tox 79.4µM, 3T3 cytotox inconclusive
COc1cccc(C(=O)Nc2cc(C3CC3)nn2C)c1	none (no result: NPR1 antag, Luciferase inh)
O=C(Nc1ccc2c(N3CCCCC3)ncnc2c1)c1ccc(F)cc1	Luciferase inh inconclusive, HEK293 tox inconclusive, 3T3 cytotox 28.2µM
O=C(c1cccs1)N1CCN(c2cc(-c3cccs3)[nH]n2)CC1	3T3 cytotox inconclusive
O[C@H]1[C@H](NCc2ccccc2)[C@H]2CO[C@H](O2)[C@@H]1Sc1ccccc1	HEK293 tox inconclusive
